Laboratory results published in PubChem BioAssay (NCI).
About 79,000 compounds went through this panel and 15% of them were active in at least one assay; those are over-represented in the sample as a whole. Activity calls are given as the source filed them. No stated cut-off is given here; in the data, active means growth inhibition above about 70%; inactive means the rest.

Key:
[1] = NCI Yeast Anticancer Drug Screen. Data for the rad52 strain (AID 147);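 further: 0% = growth of vehicle-treated control cultures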; details: S. cerevisiae rad52 mutant growth inhibition, active compounds read high
In short: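 Yeast strain carrying a DNA damage repair alteration was exposed to test compounds. Growth inhibition was measured relative to vehicle-treated controls.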

[2] = NCI Yeast Anticancer Drug Screen. Data for the wt1 strain (AID 149);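 further: 0% = growth of vehicle-treated wt1 cultures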; details: S. cerevisiae wt1 strain (SPY 50644) growth inhibition, active compounds read high
In short: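 Vehicle-normalised growth inhibition; strain wt1; compound exposure.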

[3] = NCI Yeast Anticancer Drug Screen. Data for the rad50EPP+ strain (AID 151);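 further: 0% = growth of vehicle-treated control cultures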; details: S. cerevisiae rad50 mutant strain, active compounds read high
In short: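 Yeast strain carrying rad50 alteration (rad50EPP+) exposed to compounds; growth inhibition measured relative to vehicle-treated controls.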

[4] = NCI Yeast Anticancer Drug Screen. Data for the mgt1 strain (AID 153); details: S. cerevisiae mgt1 mutant growth inhibition, active compounds read high
In short: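 Yeast mgt1 strain (DNA repair/cell-cycle alteration panel) exposed to compounds; growth inhibition measured relative to vehicle-treated controls.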

[5] = NCI Yeast Anticancer Drug Screen. Data for the rad50 strain (AID 155);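 further: 0% = growth of vehicle-only cultures of the same strain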; details: S. cerevisiae rad50 strain growth inhibition, active compounds read high
In short: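 A DNA repair-deficient yeast mutant serves as the test organism; compound-induced growth inhibition is calculated against vehicle-treated cells.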

[6] = NCI Yeast Anticancer Drug Screen. Data for the mec2-1 strain (AID 157); details: S. cerevisiae mec2-1 strain, active compounds read high
In short: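 mec2-1 yeast strain, carrying an alteration in DNA damage repair or cell cycle control, was exposed to compounds; growth inhibition was measured relative to vehicle-treated controls.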

[7] = NCI Yeast Anticancer Drug Screen. Data for the rad14 strain (AID 159);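 further: 0% = growth of vehicle-treated control cultures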; details: S. cerevisiae rad14 strain growth inhibition, active compounds read high
In short: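 Vehicle-treated cultures served as the baseline for growth inhibition of a DNA repair-mutant yeast strain exposed to each compound.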

[8] = NCI Yeast Anticancer Drug Screen. Data for the sgs1 mgt1 strain (AID 161);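 further: 0% = growth of cultures given vehicle only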; details: S. cerevisiae sgs1 mgt1 strain, active compounds read high
In short: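 Compounds are added to genetically altered yeast, and growth is compared with cultures given vehicle alone to give percent inhibition.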

[9] = NCI Yeast Anticancer Drug Screen. Data for the CLN2oe strain (AID 163);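 further: 0% = growth of vehicle-only control cultures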; details: S. cerevisiae CLN2oe strain, active compounds read high
In short: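 Yeast cells carrying a defined cell-cycle control alteration were exposed to test compounds. Growth inhibition was scored against vehicle-treated control cultures.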

[10] = NCI Yeast Anticancer Drug Screen. Data for the cln2 rad14 strain (AID 165);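 further: 0% = growth equal to vehicle treated cultures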; details: S. cerevisiae cln2 rad14 strain, active compounds read high
In short: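 Yeast carrying cln2 and rad14 alterations (cell cycle control and DNA damage repair) were exposed to compounds. Growth inhibition was measured against vehicle-treated controls.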

[11] = NCI Yeast Anticancer Drug Screen. Data for the bub3 strain (AID 167); details: S. cerevisiae bub3 mutant strain, active compounds read high
In short: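 Inhibition values come from growth of compound-treated mutant yeast normalised to vehicle-treated controls.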

[12] = NCI Yeast Anticancer Drug Screen. Data for the wt2 strain (AID 169);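 further: 0% = growth of vehicle-treated yeast cultures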; details: S. cerevisiae wt2 strain growth inhibition, active compounds read high
In short: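 Yeast cells were exposed to test compounds, and growth inhibition was measured relative to vehicle-treated controls.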

[13] = NCI Yeast Anticancer Drug Screen. Data for the mlh1 strain (AID 171);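 further: 0% = growth of vehicle-treated control cultures of the same strain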; details: S. cerevisiae mlh1 strain growth inhibition, active compounds read high
In short: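 Yeast carrying a defined genetic alteration in DNA damage repair or cell cycle control were exposed to test compounds. Growth inhibition was measured relative to vehicle-treated controls.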

[14] = NCI Yeast Anticancer Drug Screen. Data for the sgs1 strain (AID 173);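 further: 0% = growth of vehicle-only control cultures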; details: S. cerevisiae sgs1 mutant, active compounds read high
In short: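 Yeast mutant strains carrying defined defects in DNA damage repair or cell cycle control were exposed to test compounds. Growth inhibition was scored against vehicle-treated controls.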

[15] = NCI Yeast Anticancer Drug Screen. Data for the mlh1 rad18 strain (AID 175); details: S. cerevisiae mlh1 rad18 strain growth inhibition, active compounds read high
In short: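 Growth inhibition of the yeast strain was measured after compound exposure and expressed relative to vehicle-treated controls. The strain carries defined defects in DNA damage repair.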

[16] = NCI Yeast Anticancer Drug Screen. Data for the rad18 strain (AID 177); details: S. cerevisiae rad18 mutant growth inhibition, active compounds read high
In short: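 Yeast carrying a defined DNA damage repair alteration were exposed to compounds. Growth inhibition was expressed relative to vehicle-treated controls.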

[17] = at 5.0 µM (retest, dose inferred, filed as 0.5)
[18] = at 50.0 µM (retest, dose inferred, filed as 5.0)

Measured: growth inhibition

COC(=O)c1cnc(Cl)c([N+](=O)[O-])c1
inactive: [1]; at 1.2 µM 17% | [1]; at 3.7 µM 53% | [2]; at 1.2 µM 6% | [2]; at 3.7 µM 15% | [3]; at 1.2 µM 14% | [3]; at 3.7 µM 48% | [4]; at 1.2 µM 2% | [4]; at 3.7 µM 23% | [5]; at 1.2 µM 22% | [6]; at 1.2 µM 5% | [6]; at 3.7 µM 10% | [6]; [17] 41% | [7]; at 1.2 µM 2% | [7]; at 3.7 µM 18% | [7]; at 11.0 µM 39% | [8]; [17] 47% | [9]; at 1.2 µM 0% | [9]; at 3.7 µM 5% | [9]; at 11.0 µM 48% | [10]; [17] 2% | [11]; at 1.2 µM 2% | [11]; at 3.7 µM 7% | [11]; [17] 24% | [12]; at 1.2 µM 4% | [12]; at 3.7 µM 20% | [13]; at 1.2 µM 3% | [13]; at 3.7 µM 11% | [14]; at 1.2 µM 5% | [14]; at 3.7 µM 20% | [16]; at 1.2 µM 4% | [16]; at 3.7 µM 29%
active: [1]; at 11.0 µM 94% | [1]; at 33.0 µM 98% | [1]; at 100.0 µM 99% | [2]; at 11.0 µM 82% | [2]; at 33.0 µM 99% | [2]; at 100.0 µM 99% | [3]; at 11.0 µM 93% | [3]; at 33.0 µM 98% | [3]; at 100.0 µM 99% | [4]; at 11.0 µM 92% | [4]; at 33.0 µM 99% | [4]; at 100.0 µM 99% | [5]; at 3.7 µM 75% | [5]; [17] 79% | [5]; at 11.0 µM 97% | [5]; at 33.0 µM 99% | [5]; [18] 98% | [5]; at 50.0 µM 99.5% | [5]; at 100.0 µM 99% | [6]; at 11.0 µM 72% | [6]; at 33.0 µM 98% | [6]; [18] 99% | [6]; at 50.0 µM 99.5% | [6]; at 100.0 µM 99% | [7]; at 33.0 µM 97% | [7]; at 100.0 µM 99% | [8]; [18] 99% | [8]; at 50.0 µM 99.3% | [9]; at 33.0 µM 97% | [9]; at 100.0 µM 99% | [10]; [18] 98% | [10]; at 50.0 µM 94.8% | [11]; at 11.0 µM 85% | [11]; at 33.0 µM 98% | [11]; [18] 99% | [11]; at 50.0 µM 98.9% | [11]; at 100.0 µM 99% | [12]; at 11.0 µM 88% | [12]; at 33.0 µM 99% | [12]; at 100.0 µM 99% | [13]; at 11.0 µM 92% | [13]; at 33.0 µM 99% | [13]; at 100.0 µM 100% | [14]; at 11.0 µM 88% | [14]; at 33.0 µM 98% | [14]; at 100.0 µM 99% | [15]; [17] 72% | [15]; [18] 98% | [15]; at 50.0 µM 98.5% | [16]; at 11.0 µM 95% | [16]; at 33.0 µM 98% | [16]; at 100.0 µM 99%
